From PubChem BioAssay AID493169 (National Center for Advancing Translational Sciences (NCATS), 2011)
Records with an inconclusive call do not appear. Unmarked numbers belong to inactive results. Calls of active or inactive are those of the source. Calls follow the shape of the dose curve; as a rule, active = well fitted inhibition curve with a large enough effect; inconclusive = small, poorly fitted or top-dose-only effect; inactive = flat fitted curve, though single readings scatter.

Experiment: CHOP2 Reporter Counterscreen Assay for Inhibitors of Ubiquitin-specific Protease USP2a;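 also: activated enterokinase alone at 50 pM in a cell-free format rather than USP2a or CHOP2; nearly all actives have a fitted effect of over 55% in size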
Conditions: purified enterokinase, fluorogenic substrate, 485/531 nm; series mostly up to 38.3 µM; activity change, negative = inhibition: at the top concentration
Outline: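 Cell-free counterscreen with pre-activated enterokinase alone (50 pM final) in 20mM Tris-HCl pH 8.0, 2mM CaCl2, 2mM beta-mercaptoethanol, 0.05% CHAPS; compound preincubation 30 min RT, reporter substrate 25nM final, fluorescence read after 10 min (Ex 485/Em 531).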
% is scaled to controls: 0 for no effect and ±100 for the full control effect; potency is read from the fitted curve at half-maximal effect.

Row | Compound | activity change, negative = inhibition [%] | Potency
1 | Cc1ccc(Cn2nnc3c(=O)[nH]c(C4CCN(S(=O)(=O)Cc5ccccc5)CC4)nc32)cc1 | 3.17 | 
2 | COc1ccccc1C1NC(c2ccccc2OC)C(C)C(=O)C1C (stereo unspecified) | 3.82 | 
3 | CCOc1ccc(CCn2c(-c3ccco3)nc3ccccc3c2=O)cc1OCC | 4.41 | 
4 | Cc1ccc(C)c(S(=O)(=O)c2c(N)n(/N=C/c3ccco3)c3nc4ccccc4nc23)c1 | 16.7 | 
5 | Nc1c(C(=O)NC2CC2)sc2nc3c(c(-c4ccco4)c12)CC/C3=C/c1ccco1 |  | 2.24 µM (active)
6 | O=C1CCCC2=C1C(c1ccco1)Nc1ccc3ccccc3c12 (stereo unspecified) |  | 7.94 µM (active)
7 | Cc1ccc(-c2c(C#N)c(N)nc3c2CCCCC3)o1 | 1.52 | 
8 | Cc1cc(C)c(NC(=O)C[N+](C)(C)CC(O)COc2cccc3ccccc23)c(C)c1 (stereo unspecified) | -4.33 | 
9 | CCCNC(=O)CS(=O)Cc1nc(-c2ccccc2C)oc1C (stereo unspecified) | 1.46 | 
10 | CCN(CC)CCNc1nc(-c2ccccc2)c2c(c1C#N)CC(C)(C)OC2 | 5.06 | 
11 | CCn1c(SCC(=O)NCCc2ccccc2)nnc1-c1cccs1 | 2.03 | 
12 | CC(=O)c1cccc(NC(=O)C(C)OC(=O)c2cc(=O)[nH]c3ccccc23)c1 (stereo unspecified) |  | 1 µM (active)
13 | CC1(C(=O)O)Sc2[nH]c(=O)sc2C2c3ccccc3OC(=O)C21 (stereo unspecified) | -1.3 | 
14 | Cc1noc(/C=C/NCc2cccnc2)c1S(=O)(=O)N(C)CC(=O)N1CCc2ccccc21 | -1.33 | 
15 | CCOC(=O)N1CCN(S(=O)(=O)c2ccc(C)cc2)C1c1ccc(OC)cc1 (stereo unspecified) | 1.57 | 
16 | Cc1ccc(C(=O)N/C(=C/c2cccs2)C(=O)NCc2ccco2)cc1 | 2.96 | 
